For 52 compounds, INHIBITION results are on record in ChEMBL document CHEMBL4513216, “Probing the Open Global Health Chemical Diversity Library for Multistage-Active Starting Points for Next-Generation Antimalarials” (ACS Infect Dis, 2020).

The campaign covered roughly 69,000 compounds. About 8,600 (12%) showed an effect of 50% or more. This excerpt belongs to a sample that is enriched for strong results.

This assay relates to Plasmodium berghei. Nature of the assay: Screen against P. berghei liver stage (PbLuc), transformed with Luciferase, at 10uM. The following applies: tested at 10 uM. Format: functional, HepG2.
Turning to `O=C(O)c1ccc(C2CCCN(Cc3ccc(-c4cc[nH]n4)o3)C2)cc1` (configuration not stated), the INHIBITION turned out to be -10.4%.
The result for `CCc1nnc(C(C)N2CCN(CCC(=O)NC3CC3)CC2)o1` (configuration not stated) reads 33.1%; that for `OCCOc1ccc(NCc2cccc3cn[nH]c23)cn1`, -1.45%.
Take `Cn1cc(C[C@H]2[C@H](O)CCN2C(=O)c2ccsc2)cn1`: the INHIBITION amounted to 60.2%.
Regarding `N#Cc1cc(F)ccc1CN1CCCCC1Cn1cccn1` (configuration not stated), the INHIBITION is on record as 5.03%.
On to `Cc1nn(C)c2nc(N(C)CCN(C)C3CCCC3)sc12`, for which the INHIBITION is recorded as 39.9%.
The result for `Cc1noc(CS(=O)(=O)C/C=C/c2ccccc2)n1` reads 60.2%.
The result for `Cc1cc(CNc2nccc(N)n2)c2[nH]c(C)c(C)c2c1` reads 66.9%; that for `Cc1ccccc1-c1noc(CN2CC(n3cccn3)C2)n1`, -33.7%.
Next, `CC(O)CNC(=O)NCc1cccnc1OC1CCCC1` (configuration not stated): 22.7%.
For `CN(CCc1ccccn1)C(=O)Cn1cc(-c2ccccc2)nn1`, the INHIBITION worked out at 6.23%.
Next, `O=S(=O)(C1CC1)N1CC[C@H](OCC2CC2)[C@@H]1Cc1cccnc1`: -4.02%; `Cc1cc(N2CCC(c3n[nH]c4nccnc34)C2)ncn1` (configuration not stated): -4.51%.
The result for `Cc1ccc(CNC(=O)Nc2nccs2)cn1` reads -31.8%; that for `CCSc1ncc(CN2C[C@@H]3CC[C@H]2CN(C2CCOCC2)C3)cn1`, 48.5%.
Next, `COc1ccc(C2=NOC(C#N)C2)cc1` (configuration not stated): 15.9%.
In the case of `Cc1cc(=O)n2ncnc2n1CC(O)c1cc(F)ccc1F` (configuration not stated), the INHIBITION was -4.74%.
The result for `CN1CCN(C(=O)c2cccn2C)c2ccccc2C1` reads -39.2%; that for `COc1ccc(Cl)c(NCC(=O)NCC(=O)N2CCCC2)c1`, 24.1%; that for `CCN(CC)c1ccc2ccc(C(=O)NC3CC3)cn12`, 24.6%.
Next, `O=C(c1ccc(N2CCCC2)nc1)N1CCCC(n2cncn2)C1` (configuration not stated): -29.5%; `CCn1ncc2c1C(COC)CN(c1ncc(F)cn1)C2` (configuration not stated): -7.24%.
Next, `CN1CCC(NC(=O)CC2CN(Cc3ccccc3)CCO2)CC1` (configuration not stated): 9.41%.
As for `CN(C)[C@H]1C[C@@H](Cc2cc(CO)on2)C1(C)C`, the INHIBITION is on record as -17.1%.
The result for `CN(CC(=O)N1CCCC1c1ccccn1)Cc1ccccc1` (configuration not stated) reads 26.6%; that for `CC(=O)Nc1ncc(S(=O)(=O)Nc2ccccc2)s1`, 40.8%; that for `Cc1ccc(CNC(=O)Cn2c(=O)c3cccnc3n2C)cc1F`, 47.2%.
The result for `O=C(c1ccccn1)N1C[C@@H](OCc2cccnc2)[C@H]2OCCC[C@@H]21` reads -21.1%; that for `CC1CCN(C(=O)C2CCN(c3ccc(Cl)cc3C#N)CC2)CC1`, 41%; that for `CC(=O)N1CCCC2(CCN(Cc3ccc(Cl)c(C(F)(F)F)c3)C2)C1` (configuration not stated), -18.5%.
Next, `CS(=O)(=O)c1ccccc1N[C@@H]1c2ccccc2C[C@@H]1O`: 67.5%; `Cc1cccc2nc(CN3CCC(N4CCN(C)C4=O)CC3)cn12`: -54.1%.
For the compound `c1cnc(N2CCCC(NCc3cccc4c3OCCO4)C2)nc1` (configuration not stated), the INHIBITION is given as 22.9%.
For `O=C1CCCN1Cc1ncn2c1CN(C(=O)Cc1cccs1)CCC2`, the INHIBITION came out at 32.2%.
The result for `CCN(c1ccc(C(=O)NCc2cc[nH]n2)cc1)C(C)C` reads 82.6%.
Next, `O=C1CCCN1Cc1ncn2c1CN(Cc1cccs1)CCC2`: 21.8%; `CC(C)c1n[nH]c(C2CN(C(=O)c3csnn3)CCO2)n1` (configuration not stated): 52.7%.
The result for `CCN(Cc1ccco1)C(C)c1nc(C(C)C)no1` (configuration not stated) reads -165%; that for `Cn1ncnc1-c1ccnc(NCCCc2ccncc2)n1`, 94.3%; that for `Fc1cccc2[nH]c(CN3CCc4cncnc4C3)nc12`, 52.8%.
On to `CS(=O)(=O)N1CCO[C@@H]2CN(Cc3ccc(F)cc3)CC[C@@H]2C1`, for which the INHIBITION came out at 10.5%.
The result for `Cc1cc(C)n(CC2CCCN2CC(=O)N(C)Cc2ccc(C)o2)n1` (configuration not stated) reads 45.7%; that for `CN1CC(C(=O)NCCOc2ccc3c(c2)OCO3)CC1=O` (configuration not stated), 16.9%; that for `Cc1cc(CN2CCc3nc(C)n(C)c(=O)c3CC2)[nH]n1`, 45.6%.
Take `Cc1ccc(C(=O)NC2CCN(C(C)C)C2)c(=O)[nH]1` (configuration not stated): the INHIBITION was found to be 20.8%.
For `COc1cc(N2C[C@H]3CCC[C@@H](CN(C)C)[C@H]3C2)ncn1`, the INHIBITION is on record as 32.2%.
The result for `O=C(NCc1nn(-c2ccccc2)c2c1CCC2)NC1CCOCC1` reads -6.11%; that for `O=C(c1ccc(Cl)cc1F)N1CCC(Cn2cc(CO)nn2)CC1`, 6.67%; that for `Oc1cc(CN2CCCCC2c2cccnc2)nc2c(F)cccc12` (configuration not stated), 54.4%.
In the case of `CNc1ccnc(NCCC(=O)Nc2ccccc2C)n1`, the INHIBITION is on record as 28.4%.
As to `CC(C)S(=O)(=O)CC(=O)N(Cc1ccsc1)c1ccccc1`, the INHIBITION is 54.4%.
Next, `Cc1ccc(Nc2nccc(C3CCCN(CC(=O)N(C)C)C3)n2)nc1` (configuration not stated): 79.6%.
